The text below walks through data of PubChem BioAssay (NCATS).

Results filed as inconclusive are left out. The source made the active and inactive calls. The call rests on the fitted dose curve; in most records, active means well fitted cell-killing curve with a large enough effect; inconclusive means small, poorly fitted or top-dose-only effect, or effect the other way; inactive means no such curve, though single readings can be large or run the other way.
Potency means the concentration at half of the fitted maximal effect.

This assay can be described thus: Quantitative High-Throughput drug screen in 47 multiple myeloma cell lines against the NCATS MIPE library collection: OCIMY7_PLB cell viability assay (AID 1918987). Further: nearly all actives have a fitted effect of over 65% in size. The settings on record: OCI-MY7 myeloma viability, CellTiter-Glo ATP, 48 h; series mostly up to 45.8 µM; viability (% of DMSO): at the top concentration. The source says: PI: Beverly A. Mock Ph.D.
Laboratory of Cancer Biology and Genetics,
Center for Cancer Research, National Cancer Institute,
National Institute of Health, Bethesda, Maryland
Drug resistance and disease progression are common in multiple myeloma (MM) patients, underscoring the need for new therapeutic combinations. […] We hypothesized that effective combinations would reduce MYC expression and enhance p16 activity. […] These preclinical data identify potentially useful drug combinations for evaluation in drug-resistant MM and reveal potential mechanisms of combined drug sensitivity.
Described herein is the primary MIPE qHTS used to cherrypick compounds. Validated compounds were then further tested for potential synergistic activiy.
[1] Peat TJ, Gaikwad SM, Dubois W, Gyabaah-Kessie N, Zhang S, Gorjifard S, Phyo Z, Andres M, Hughitt VK, Simpson RM, Miller MA, Girvin AT, Taylor A, Williams D, D'Antonio N, Zhang Y, Rajagopalan A, Flietner E, Wilson K, Zhang X, Shinn P, Klumpp-Thomas C, McKnight C, Itkin Z, Chen L, Kazandijian D, Zhang J, Michalowski AM, Simmons JK, Keats J, Thomas CJ, Mock BA. Drug combinations identified by high-throughput screening promote cell cycle transition and upregulate Smad pathways in myeloma. Cancer Lett. 2023 Aug 1;568:216284. doi: 10.1016/j.canlet.2023.216284. Epub 2023 Jun 24. PMID: 37356470; PMCID: PMC10408729.
SEQUENCE No. (e.g., 1, 2, 3, etc.); […] (e.g., Cells, Incubation, Reagent, etc.); VALUE and DESCRIPTION.
1; Cells; 5 uL; white, solid bottom 1536-well Greiner assay plate.
2; Compounds; 23 nL; Kalypsis pin tool (Wako USA) equipped with a 1536-well pin head to transfer to the assay plates.
3; Incubation; 48 hours; 37C incubation.
4; Reagent;5uL; CellTiter Glo (Promega).
5; Detector; 425V; Luminescence; Viewlux PerkinElmer.
NOTES (numbers refer to Sequence numbers above)
1. The cell-based screening methods employed in this study were like those previously published. Briefly, the corresponding myeloma cell lines were screened in 1,536-well plates with 500 cells, 5-uL per well for inhibition of cell viability (assessed by measuring ATP levels with CellTiterGlo).
2. NCATS MIPE 4.0 library of approved and investigational drugs were added using the Kalypsis pin tool. Wells treated with DMSO only for 100% viability and media only for 0% viability were used as controls.
3. The assay plates were covered and incubated for 48 hours in a 37C, 5% CO2 incubator with controlled humidity.
4. After 48 hours, CellTilter-GloTM luminescent substrate mix (Promega) reagent was added to the assay plate and plates we incubated for 5 min at room temperature.
5. Signal was measured as median relative luminescence units on a ViewLux (PerkinElmer) multiplate reader.
[1] Heske CM, Davis MI, Baumgart JT, Wilson K, Gormally MV, Chen L, Zhang X, Ceribelli M, Duveau DY, Guha R, Ferrer M, Arnaldez FI, Ji J, Tran HL, Zhang Y, Mendoza A, Helman LJ, Thomas CJ. Matrix Screen Identifies Synergistic Combination of PARP Inhibitors and Nicotinamide Phosphoribosyltransferase (NAMPT) Inhibitors in Ewing Sarcoma. Clin Cancer Res. 2017 Dec 1;23(23):7301-7311. doi: 10.1158/1078-0432.CCR-17-1121. Epub 2017 Sep 12. PMID: 28899971; PMCID: PMC6636827.
In the case of `C[C@@H]1[C@@H](CC(C[C@H]2O[C@@H]3O[C@]4(C)CC[C@@H]5[C@H](C)CC[C@@H]([C@H]2C)[C@@]35OO4)C[S+](=O)([O-])c2ccc(COC(=O)N(C)C)cc2)O[C@@H]2O[C@]3(C)CC[C@H]4[C@H](C)CC[C@@H]1[C@@]24OO3` (stereo not given in full), the Potency was 83.3 nM (active).
Turning to `COC[C@H]1OC(=O)c2coc3c2[C@@]1(C)C1=C(C3=O)C2CCC(=O)[C@@]2(C)C[C@H]1OC(C)=O` (stereo not given in full), the Potency is 743 nM (active).
In the case of `Cc1cccc(C)c1NC(=O)CN1CCCC1=O`, the “viability (% of DMSO)” value was 158% (inactive).
The same measure, in the same setting: the result for `CNCC(O)c1ccc(O)cc1` (stereo not given) reads 123% (inactive).
For `Cc1cc(SCc2sc(-c3ccc(C(F)(F)F)c(F)c3)nc2C)ccc1OCC(=O)O`, the Potency is 20900 nM (active).
Same read-out and setting: the result for `CNC(=O)c1ccc(N2C(=S)N(c3ccc(C#N)c(C(F)(F)F)c3)C(=O)C23CCC3)cc1F` reads 2960 nM (active); that for `Cn1cc(C2=C(c3cn(C4CCN(Cc5ccccn5)CC4)c4ccccc34)C(=O)NC2=O)c2ccccc21`, 3720 nM (active); that for `CC(O)(CS(=O)(=O)c1ccc(F)cc1)C(=O)Nc1ccc(C#N)c(C(F)(F)F)c1` (stereo not given), 743 nM (active).
As to `C[C@@H]1O[C@@H](O[C@H]2C[C@@H](O)[C@]3(CO)[C@H]4[C@H](O)C[C@]5(C)[C@@H](C6=CC(=O)OC6)CC[C@]5(O)[C@@H]4CC[C@]3(O)C2)[C@H](O)[C@H](O)[C@H]1O`, the Potency is 14.8 nM (active).
On the same count and under the same terms, the result for `Cn1c(CCCC(=O)O)nc2cc(N(CCCl)CCCl)ccc21` reads 6620 nM (active).
For `CN1CCN(C(=O)O[C@H]2c3nccnc3C(=O)N2c2ccc(Cl)cn2)CC1`, the “viability (% of DMSO)” value was 165% (inactive).
As for `Fc1ccc(C(OCCN2CCN(CCCc3ccccc3)CC2)c2ccc(F)cc2)cc1`, the Potency was 7430 nM (active).
Consider `CNC(=O)N1N=C(c2ccc(N)cc2)c2cc3c(cc2CC1C)OCO3` (stereo not given), for which the Potency is 1480 nM (active).
For the molecule `COc1ccc2c(c1OC)CN1CCc3cc4c(cc3C1C2)OCO4` (stereo not given), the “viability (% of DMSO)” value was 209% (inactive).
Take `N[C@@H](Cc1ccc(N(CCCl)CCCl)cc1)C(=O)O`: the Potency was 662 nM (active).
For the molecule `CCCC(C)(COC(N)=O)COC(=O)NC(C)C` (stereo not given), the “viability (% of DMSO)” value is 170% (inactive).
Regarding `C[C@@H]1[C@@H](C(=O)C[C@H]2O[C@@H]3O[C@]4(C)CC[C@@H]5[C@H](C)CC[C@@H]([C@H]2C)[C@@]35OO4)O[C@@H]2O[C@]3(C)CC[C@H]4[C@H](C)CC[C@@H]1[C@@]24OO3`, the Potency is 74.3 nM (active).
The same measure, in the same setting: the result for `O=P1(NCCCl)OCCCN1CCCl` (stereo not given) reads 8330 nM (active).
For the molecule `CN(C)CCc1ccc(O)cc1`, the “viability (% of DMSO)” value is 173% (inactive).
In the case of `C=C(C)[C@H]1Cc2c(ccc3c2O[C@@H]2COc4cc(OC)c(OC)cc4[C@@H]2C3=O)O1`, the Potency was 1050 nM (active).
